In PubChem BioAssay (Tox21):
Records with an inconclusive call do not appear. Active and inactive are the calls of the source. Unless noted, calls follow the shape of the dose curve; as a rule, active = well fitted curve in the direction sought with a large enough effect in the repeat runs; inconclusive = weak or mixed curves; inactive = no such curve, though single readings can be large; an effect the other way counts as inactive or inconclusive.

Columns and labels:
[1] = qHTS assay to identify small molecule antagonists of the peroxisome proliferator-activated receptor delta (PPARd) signaling pathway - cell viability counter screen (AID 743213); also: % is scaled to controls: 0 for no effect and ±100 for the full control effect; nearly all actives have a fitted effect of over 50% in size
In short: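 PPARd-bla HEK293H cells were treated with compounds plus agonist L165041 (300 nM final) for 17 h at 37 C. Viability was then read in the same wells by CellTiter-Glo luminescence after 30 min at room temperature.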

[2] = qHTS assay to identify small molecule antagonists of the farnesoid-X-receptor (FXR) signaling pathway - cell viability counter screen (AID 743221; active = well fitted cell-killing curve with a large enough effect in the repeat runs, not every such curve was filed as active; also: % is scaled to controls: 0 for no effect and ±100 for the full control effect; nearly all actives have a fitted effect of over 50% in size)
In short: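 Cytotoxicity is taken from ATP luminescence (CellTiter-Glo, 30 min, room temperature) in FXR-bla HEK 293T cells previously incubated 16 h at 37 C with compound and chenodeoxycholic acid at 50 uM final.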

[3] = biological target: Vitamin D3 receptor (Homo sapiens) (UniProt P11473); assay: qHTS assay to identify small molecule agonists of the vitamin D receptor (VDR) signaling pathway (AID 743222; calls by dose curve; also: % is scaled to controls: 0 for no effect and ±100 for the full control effect)
Sequence of Vitamin D3 receptor (Homo sapiens) (P11473 whole entry, looked up): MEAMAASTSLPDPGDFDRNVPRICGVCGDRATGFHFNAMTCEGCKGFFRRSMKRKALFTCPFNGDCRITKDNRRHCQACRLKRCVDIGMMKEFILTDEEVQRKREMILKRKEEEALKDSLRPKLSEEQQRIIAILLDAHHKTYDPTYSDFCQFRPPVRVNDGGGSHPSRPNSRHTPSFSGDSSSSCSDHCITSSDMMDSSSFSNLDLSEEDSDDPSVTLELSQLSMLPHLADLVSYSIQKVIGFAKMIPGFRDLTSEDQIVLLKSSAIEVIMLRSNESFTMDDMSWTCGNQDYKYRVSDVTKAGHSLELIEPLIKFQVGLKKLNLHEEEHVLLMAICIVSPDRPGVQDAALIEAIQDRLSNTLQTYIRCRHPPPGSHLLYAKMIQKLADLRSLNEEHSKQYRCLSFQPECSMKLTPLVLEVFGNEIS
In short: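 Cells carrying a VDR-driven beta-lactamase reporter are seeded at 2,000 per well and rested 4 h. Compounds in DMSO are added for 16 h at 37C, and FRET substrate fluorescence is measured after 2 h at room temperature.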

[4] = biological target: Vitamin D3 receptor (Homo sapiens) (UniProt P11473); assay: qHTS assay to identify small molecule antagonists of the vitamin D receptor (VDR) signaling pathway (AID 743223; active = well fitted inhibition curve with a large enough effect in the signal ratio in the repeat runs, not every such curve was filed as active; the % refers to the signal ratio; also: % is scaled to controls: 0 for no effect and ±100 for the full control effect)
In short: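 Quantitative HTS in VDR-bla reporter cells stimulated with 1alpha,25-dihydroxyvitamin D3, 3 nM final. Compound exposure 16 h, 37C, 5% CO2. Read-out: beta-lactamase FRET substrate fluorescence, 2 h RT.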

[5] = qHTS assay to identify small molecule antagonists of the vitamin D receptor (VDR) signaling pathway - cell viability counter screen (AID 743225); also: % is scaled to controls: 0 for no effect and ±100 for the full control effect; nearly all actives have a fitted effect of over 50% in size
In short: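 Same-well multiplex: following 16 h treatment of HEK 293T cells carrying a UAS-driven beta-lactamase reporter with compound and agonist (3 nM final), and a 2 h FRET substrate step, CellTiter-Glo was added and luminescence read after 30 min.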

[6] = qHTS assay to identify small molecule agonists of the NFkB signaling pathway - cell viability counter screen (AID 1159515; calls by dose curve; also: series mostly up to about 61 µM; % is scaled to controls: 0 for no effect and ±100 for the full control effect; nearly all actives have a fitted effect of over 55% in size)
In short: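 Cells are seeded (2,000 NFkB-bla ME-180 per well), rested overnight, and dosed with DMSO-dissolved compounds for 5 hr at 37 C. Viability is then read by CellTiter-Glo luminescence after 30 min at room temperature.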

[7] = qHTS assay to identify small molecule agonists of the endoplasmic reticulum stress response signaling pathway (AID 1159516; active = well fitted activation curve with a large enough effect in the signal ratio in the repeat runs, not every such curve was filed as active; the % refers to the signal ratio; also: % is scaled to controls: 0 for no effect and ±100 for the full control effect)
In short: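 Cells are seeded at 1,500 per well and incubated overnight. Compounds in DMSO are added for 5 hr at 37 C, then beta-lactamase FRET substrate for 2 hr at room temperature, and fluorescence at 460 and 530 nm is measured.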

[8] = qHTS assay to identify small molecule agonists of the endoplasmic reticulum stress response signaling pathway - cell viability counter screen (AID 1159517; calls by dose curve;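 also: HeLa cells carrying an ER stress response element beta-lactamase reporter; series mostly up to about 61 µM; % is scaled to controls: 0 for no effect and ±100 for the full control effect; nearly all actives have a fitted effect of over 50% in size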)
In short: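 ESRE-bla HeLa cells (1,500/well) were plated overnight at 37 C and exposed to compounds for 5 hr. After the 2 hr beta-lactamase substrate read, CellTiter-Glo went into the same wells, and luminescence was read after 30 min at room temperature.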

[9] = qHTS assay to identify small molecule antagonists of the retinoid-related orphan receptor gamma (ROR-gamma) signaling pathway - cell viability counter screen (AID 1159520)
In short: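 Cytotoxicity was read from cellular ATP (CellTiter-Glo luminescence) after 16 hr at 37 C with 1 uM doxycycline induction. The inducer was added 2 hr after compound transfer to Tet-on ROR gamma CHO cells.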

[10] = biological target: Nuclear receptor ROR-gamma (Homo sapiens) (UniProt P51449); assay: qHTS assay to identify small molecule antagonists of the retinoid-related orphan receptor gamma (ROR-gamma) signaling pathway (AID 1159521)
In short: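 Inducible-expression reporter assay: doxycycline (1 uM final) switched on RORγ in CHO cells bearing a ROR response element-luciferase construct, with test compounds present from 2 h beforehand. Decreased luminescence after 16 h defined antagonist activity.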

[11] = qHTS assay to identify small molecule agonists of the AP-1 signaling pathway - cell viability counter screen (AID 1159525; calls by dose curve; also: nearly all actives have a fitted effect of over 55% in size)
In short: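 Intracellular ATP by Cell Titer Glo luminescence (30 min, RT) in the same ME-180 AP-1-bla wells after the 5 h compound exposure at 37 °C. Normalised to tetra n-octyl ammonium bromide and DMSO controls.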

[12] = qHTS assay to identify small molecule agonists of the AP-1 signaling pathway (AID 1159526; calls by dose curve; also: % is scaled to controls: 0 for no effect and ±100 for the full control effect)
[13] = biological target: Retinoic acid receptor RXR-alpha (Homo sapiens) (UniProt P19793); assay: qHTS assay to identify small molecule agonists of the RXR signaling pathway (AID 1159527; calls by dose curve; also: % is scaled to controls: 0 for no effect and ±100 for the full control effect; nearly all actives have a fitted effect of over 35% in size)
Sequence of Retinoic acid receptor RXR-alpha (Homo sapiens) (P19793 whole entry, looked up): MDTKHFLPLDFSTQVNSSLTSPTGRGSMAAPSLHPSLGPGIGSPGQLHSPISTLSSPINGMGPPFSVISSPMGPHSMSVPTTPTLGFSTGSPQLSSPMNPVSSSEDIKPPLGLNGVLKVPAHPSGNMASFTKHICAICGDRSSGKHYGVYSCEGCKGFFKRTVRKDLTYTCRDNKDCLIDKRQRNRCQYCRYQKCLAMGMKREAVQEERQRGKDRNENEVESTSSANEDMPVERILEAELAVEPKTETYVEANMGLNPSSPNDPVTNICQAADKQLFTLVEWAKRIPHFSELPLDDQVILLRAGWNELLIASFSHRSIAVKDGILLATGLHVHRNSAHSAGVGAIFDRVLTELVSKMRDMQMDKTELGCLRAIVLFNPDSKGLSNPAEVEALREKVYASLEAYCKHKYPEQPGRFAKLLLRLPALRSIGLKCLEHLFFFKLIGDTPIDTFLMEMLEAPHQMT
In short: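 Compounds in DMSO were added to RXR-alpha-UAS-bla HEK 293T cells kept in 2% charcoal-stripped serum, and incubated 16 hr at 37 C with 5% CO2. Reporter signal came from a 2 hr B/G FRET substrate step.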

[14] = qHTS assay to identify small molecule agonists of the RXR signaling pathway - cell viability counter screen (AID 1159529)
In short: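 Counter screen: CellTiter-Glo luminescence. Cells: RXR-alpha-UAS-bla HEK 293T. Medium: 2% charcoal-stripped FBS. Treatment: 16 h, 37 C. Reagent incubation: 30 min, RT.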

[15] = biological target: Peroxisome proliferator-activated receptor delta (Homo sapiens) (UniProt Q03181); assay: qHTS assay to identify small molecule agonists of the peroxisome proliferator-activated receptor delta (PPARd) signaling pathway (AID 743212; calls by dose curve; also: % is scaled to controls: 0 for no effect and ±100 for the full control effect)
Sequence of Peroxisome proliferator-activated receptor delta (Homo sapiens) (Q03181 whole entry, looked up): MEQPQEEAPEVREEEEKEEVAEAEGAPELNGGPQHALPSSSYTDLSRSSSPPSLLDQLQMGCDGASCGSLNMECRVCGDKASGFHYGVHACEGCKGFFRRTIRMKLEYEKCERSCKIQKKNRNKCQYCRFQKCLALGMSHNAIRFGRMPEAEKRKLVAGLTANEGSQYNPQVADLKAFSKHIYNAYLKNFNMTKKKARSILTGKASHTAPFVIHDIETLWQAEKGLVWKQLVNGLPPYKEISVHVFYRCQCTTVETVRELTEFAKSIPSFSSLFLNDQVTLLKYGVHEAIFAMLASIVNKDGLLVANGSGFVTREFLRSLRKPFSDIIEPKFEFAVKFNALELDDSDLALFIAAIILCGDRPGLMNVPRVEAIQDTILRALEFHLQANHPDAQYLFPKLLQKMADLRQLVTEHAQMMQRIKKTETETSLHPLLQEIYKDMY
In short: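 Beta-lactamase reporter readout: a ratiometric FRET signal from the LiveBLAzer substrate after 2 h at room temperature. Compound exposure at 37 °C in PPARδ-bla HEK293H cells driven by an upstream activator sequence.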

[16] = biological target: Peroxisome proliferator-activated receptor delta (Homo sapiens) (UniProt Q03181); assay: qHTS assay to identify small molecule antagonists of the peroxisome proliferator-activated receptor delta (PPARd) signaling pathway (AID 743215; active = well fitted inhibition curve with a large enough effect in the signal ratio in the repeat runs, not every such curve was filed as active; the % refers to the signal ratio)
In short: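 Cells: HEK293H with a UAS-driven beta-lactamase reporter responsive to PPARd. Compounds were co-added with L165041 (300 nM, final) and incubated 17 h at 37 C before a 2 h room-temperature FRET substrate step and fluorescence reading.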

[17] = qHTS assay to identify small molecule agonists of the farnesoid-X-receptor (FXR) signaling pathway - cell viability counter screen (AID 743218); also: % is scaled to controls: 0 for no effect and ±100 for the full control effect; nearly all actives have a fitted effect of over 45% in size
In short: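 Cells were seeded, left 5 h at 37 C and 5% CO2, then dosed with compound in DMSO for 16 h. After the beta-lactamase FRET read, CellTiter-Glo was added and luminescence measured 30 min later.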

[18] = qHTS assay to identify small molecule agonists of the vitamin D receptor (VDR) signaling pathway - cell viability counter screen (AID 743224)
In short: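 Cells: VDR-bla, 2,000/well, settled 4 h. Treatment: compounds in DMSO, 16 h, 37C/5% CO2. Readout: CellTiter-Glo luminescence after 30 min RT.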

[19] = biological target: Bile acid receptor (Homo sapiens) (UniProt Q96RI1); assay: qHTS assay to identify small molecule antagonists of the farnesoid-X-receptor (FXR) signaling pathway (AID 743217; active = well fitted inhibition curve with a large enough effect in the signal ratio in the repeat runs, not every such curve was filed as active; the % refers to the signal ratio; also: % is scaled to controls: 0 for no effect and ±100 for the full control effect)
Sequence of Bile acid receptor (Homo sapiens) (Q96RI1 whole entry, looked up): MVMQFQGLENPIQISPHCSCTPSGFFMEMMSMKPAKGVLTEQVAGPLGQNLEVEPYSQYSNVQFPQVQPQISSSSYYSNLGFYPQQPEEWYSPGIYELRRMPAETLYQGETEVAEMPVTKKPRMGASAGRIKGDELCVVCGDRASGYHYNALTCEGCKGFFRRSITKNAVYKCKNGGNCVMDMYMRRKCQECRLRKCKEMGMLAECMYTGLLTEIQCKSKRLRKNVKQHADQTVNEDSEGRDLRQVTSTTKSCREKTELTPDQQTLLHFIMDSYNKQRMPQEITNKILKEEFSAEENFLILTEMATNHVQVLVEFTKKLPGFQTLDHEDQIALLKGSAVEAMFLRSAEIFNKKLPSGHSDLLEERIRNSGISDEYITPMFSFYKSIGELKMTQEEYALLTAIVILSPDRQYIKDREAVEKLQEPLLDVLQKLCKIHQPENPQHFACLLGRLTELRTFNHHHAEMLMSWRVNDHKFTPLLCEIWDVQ
In short: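 Cells carrying a UAS-driven beta-lactamase reporter (GeneBLAzer FXR-UAS-bla HEK 293T) were plated and rested 5 h at 37 °C. Compounds in DMSO were added alongside chenodeoxycholic acid agonist at 50 uM final and left 16 h at 37 °C before FRET substrate readout.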

[20] = biological target: Bile acid receptor (Homo sapiens) (UniProt Q96RI1); assay: qHTS assay to identify small molecule agonists of the farnesoid-X-receptor (FXR) signaling pathway (AID 743220; active = well fitted activation curve with a large enough effect in the signal ratio in the repeat runs, not every such curve was filed as active; the % refers to the signal ratio; also: % is scaled to controls: 0 for no effect and ±100 for the full control effect)
In short: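 FXR-UAS-bla HEK 293T cells carrying a UAS-driven beta-lactamase reporter were plated for 5 h at 37C/5% CO2, then exposed to DMSO-dissolved Tox21 10K compounds for 16 h at 37C. A LiveBLAzer B/G FRET substrate was loaded for 2 h at room temperature before fluorescence reading.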

CCOc1ccc2nc(S(N)(=O)=O)sc2c1
inactive: outcome [1] | outcome [2] | outcome [3] | outcome [4] | outcome [5] | outcome [6] | outcome [7] | outcome [8] | outcome [9] | Potency [10] | outcome [11] | outcome [12] | Potency [13] | Potency [14]

CCOC(=O)OC(C)OC1=C(C(=O)Nc2ccccn2)N(C)S(=O)(=O)c2ccccc21 (stereo not given)
inactive: outcome [15] | outcome [1] | outcome [16] | outcome [17] | outcome [2] | outcome [3] | outcome [18] | outcome [5] | outcome [6] | outcome [7] | outcome [8] | outcome [9] | Potency [10] | outcome [11] | outcome [12] | Potency [13]

C=CC(=O)OCCCl
inactive: outcome [1] | outcome [19] | outcome [17] | outcome [20] | outcome [2] | outcome [3] | outcome [4] | outcome [18] | outcome [6] | outcome [7] | outcome [8] | outcome [9] | Potency [10] | outcome [11] | outcome [12] | Potency [13] | Potency [14]

C[N+]1(C)[C@@H]2CC(OC(=O)[C@H](CO)c3ccccc3)C[C@H]1[C@@H]1O[C@@H]12 (stereo not given in full)
inactive: outcome [1] | outcome [17] | outcome [2] | outcome [3] | outcome [4] | outcome [18] | outcome [5] | outcome [6] | outcome [7] | outcome [8] | outcome [9] | Potency [10] | outcome [11] | outcome [12] | Potency [13] | Potency [14]

COc1cccc(OC)c1C(=O)N[C@@H]1C(=O)N2[C@@H]1SC(C)(C)[C@@H]2C(=O)O
inactive: outcome [1] | outcome [17] | outcome [2] | outcome [3] | outcome [4] | outcome [18] | outcome [5] | outcome [6] | outcome [7] | outcome [8] | outcome [9] | Potency [10] | outcome [11] | outcome [12] | Potency [13] | Potency [14]

CC(C)C1CCC(O)CC1 (stereo not given)
inactive: outcome [1] | outcome [2] | outcome [3] | outcome [4] | outcome [18] | outcome [5] | outcome [6] | outcome [7] | outcome [8] | outcome [9] | Potency [10] | outcome [11] | outcome [12] | Potency [13] | Potency [14]

CCN[C@@H]1C[C@H](N)[C@@H](OC2OC(CN)=CCC2N)[C@H](O)[C@H]1O[C@H]1OC[C@](C)(O)[C@H](NC)[C@H]1O (stereo not given in full)
inactive: viability change, negative = cytotoxic [1] 8.69% [at 0.575 µM] | viability change, negative = cytotoxic [17] 10.1% [at 0.55 µM] | activity change, negative = cytotoxicity [2] 2.76% [at 0.55 µM] | activation [3] 11.5% [at 0.554 µM] | activity change, negative = inhibition [4] 9.37% [at 0.628 µM] | activity change, negative = cytotoxicity [18] 0.0384% [at 0.55 µM] | viability change, negative = cytotoxic [5] 2.46% [at 0.628 µM] | activity, negative = cytotoxic [6] 6.29% [at 0.628 µM] | activation [7] 0.974% [at 0.628 µM] | activity change, negative = cytotoxicity [8] -1.46% [at 0.628 µM] | activity, negative = cytotoxicity [9] 3.44% [at 0.349 µM] | activity change, negative = inhibition [10] 45.3% [at 0.35 µM] | viability change, negative = cytotoxic [11] 0.839% [at 0.29 µM] | activation [12] -3.82% [at 0.29 µM] | activation [13] 6.62% [at 0.29 µM] | activity change, negative = cytotoxicity [14] -0.24% [at 0.29 µM]

CC[N+](CC)(CC)CCOc1cccc(OCC[N+](CC)(CC)CC)c1OCC[N+](CC)(CC)CC
inactive: outcome [15] | outcome [1] | outcome [16] | outcome [17] | outcome [2] | outcome [18] | outcome [5] | outcome [6] | outcome [7] | outcome [8] | outcome [9] | Potency [10] | outcome [11] | outcome [12] | Potency [13]
